The values that follow come from PubChem BioAssay (NCATS).

Inconclusive results are not listed. Values without a mark were called inactive. Calls of active or inactive are those of the source. Calls come from the whole dose curve; as a rule, active = well fitted inhibition curve with a large enough effect; inconclusive = small, poorly fitted or top-dose-only effect; inactive = flat fitted curve, though single readings scatter. Non-standard residues stand in square brackets, D forms with d. Residues, ends and D or L forms follow the SMILES beside them. *: point of attachment. Nva = CCC[C@H](N)C(=O)O; Cbz = O=C(OCc1ccccc1)*
% is set by controls: 0 for no effect and ±100 for the full control effect; potency is the fitted concentration of half-maximal effect.

This assay has as its system MCC-26. As to the kind of experiment: qHTS assay to identify novel small-molecules to repurpose for Merkel cell carcinoma treatment (AID 1296009). Note: nearly all actives have a fitted effect of over 60% in size. As to conditions: MCC and control cell lines, CellTiter-Glo viability, 72 h; series mostly up to 46 µM; activity change, negative = cytotoxicity: at the top concentration. The source says: MCC is a rare and aggressive neuroendocrine skin cancer with limited treatment options. Approximately 80% of MCCs have the Merkel cell polyomavirus (MCPyV) DNA integrated into the host genome (virus-positive: VP-MCC) and viral oncogenes drive oncogenesis. The remaining MCCs are virus-negative (VN-MCC) and are caused by UV mutagenesis. To identify novel treatments for VP-MCC and/or VN-MCC we screened three VP-MCC cell lines (WAGA, MKL-1, MKL-2), three VN-MCC cell lines (MCC-13, MCC-26, UISO), and four immortalized, non-transformed control cell lines (HaCaT, HEK293T, CRL7250, NIH-3T3) against ~2,400 compounds in the NCGC Pharmaceutical Collection (NPC) and ~1,900 compounds in the Mechanism Interrogation PlatE (MiPE). Using cell viability as a readout (CellTiter-Glo assay) we found both overlapping and distinct drugs that can be repurposed for the treatment of VP-MCC and VN-MCC.
A high-throughput screen was conducted in 1536-well white flat bottom plates (Corning) on a Kalypsys robotic system. Cell lines WAGA, MKL-1, MKL-2, MCC-13, MCC-26, UISO, HaCaT, HEK293T, CRL7250, and NIH-3T3 were screened against 2 small molecule annotated drug libraries NPC and MIPE in dose response (8 and 11 pt. respectively) measuring cell viability after 72 hours of incubation. […] A 1,536 pintool (Kalypsys) was used to transfer 23 nL of compound in DMSO to the 1,536-well assay plates. After 72 hr incubation at 37 degree celsius, 2.5 uL of CellTiter-Glo (Promega) was dispensed into each well using a BiorapTR. Plates were incubated at room temperature for 10 min, transferred to a ViewLux (PerkinElmer) and the luminescence was recorded using an exposure time of 2 seconds. Relative luminescence units (RLUs) were normalized to in-plate controls (no cells as a positive (cytotoxicity) control, DMSO as negative control) and the normalized data was processed using NCATS in-house software.
In the case of `FC(F)(F)c1ccc(Nc2nc3ccc(Oc4ccnc(-c5ncc(C(F)(F)F)[nH]5)c4)cc3[nH]2)cc1`, the “activity change, negative = cytotoxicity” value is -6.97%.
Consider `CC(C)NC[C@@H](C(=O)N1CCN(c2ncnc3c2[C@H](C)C[C@H]3O)CC1)c1ccc(Cl)cc1`, for which the “activity change, negative = cytotoxicity” value is -16.1%.
On the same count and under the same terms, the value for `C[C@@H](Cc1cc2c(c(C(N)=O)c1)N(CCCO)CC2)NCCOc1ccccc1OCC(F)(F)F` was -7.11%; that for `COc1cc2ncnc(Nc3cccc(Br)c3)c2cc1OC` was -19.6%.
As to `CC(C)(C)[N+]([O-])=Cc1ccc(S(=O)(=O)O)cc1S(=O)(=O)O`, the “activity change, negative = cytotoxicity” value is 8.49%.
Turning to `CCOC(=O)C=C[C@H](C[C@@H]1CCNC1=O)NC(=O)[C@@H](CC(=O)[C@@H](NC(=O)c1cc(C)on1)C(C)C)Cc1ccc(F)cc1`, the “activity change, negative = cytotoxicity” value is -0.496%.
On the same count and under the same terms, the value for `O=C(CN1C(=O)C2(CCCC2)NC[C@H]1c1cc(F)cc(F)c1)Nc1ccc2c(c1)C[C@@]1(C2)C(=O)Nc2ncccc21` was 2.96%; that for `C[C@]12CC[C@@H]3c4ccc(O)cc4CC[C@H]3[C@H]1CC[C@H]2O` was -3.54%.
Turning to `CC(=O)NCC(=O)N1[C@H]2CC[C@H]1c1cc(Nc3ncc(C(F)(F)F)c(NC4CCC4)n3)ccc12`, the Potency is 3.72 µM (active).
With `O=C(C=CC#Cc1cccc(NS(=O)(=O)c2ccccc2)c1)NO`, the Potency was 18.7 µM (active).
Turning to `C=C1C[C@@]2(O)O[C@@]3(C[C@H]2C(C)C)[C@H](C)CC[C@H]13`, the “activity change, negative = cytotoxicity” value is -5.57%.
As to `O=S(=O)(O)CCSSCCS(=O)(=O)O`, the “activity change, negative = cytotoxicity” value was -6.43%.
Turning to `CC(C)(N)c1ccc(-c2nc3ccccc3nc2-c2ccccc2)cc1`, the “activity change, negative = cytotoxicity” value is -11.6%.
Consider `CCC[C@@H](C=O)NC(=O)[C@H](CC(C)C)NC(=O)[C@H](CC(C)C)NC(=O)OCc1ccccc1` (Cbz-Leu-Leu-[Nva]-aldehyde), for which the Potency was 3.32 µM (active).
For `N#Cc1ccc(COC[C@H]2O[C@@H](n3c(NCc4ccc(Cl)c(Cl)c4)nc4c(N)ncnc43)[C@@H](O)[C@@H]2O)cc1`, the “activity change, negative = cytotoxicity” value was -26.8%.
As for `NS(=O)(=O)OC[C@@H]1C[C@@H](n2ccc3c(N[C@H]4CCc5ccccc54)ncnc32)C[C@H]1O`, the Potency is 2.09 µM (active).
Regarding `O=c1ccn([C@@H]2O[C@H](CO)[C@H](O)[C@@H]2F)c(=O)[nH]1`, the “activity change, negative = cytotoxicity” value is 0.0235%.
Take `Cc1cnc(Nc2ccc(CN3CCOCC3)cc2)nc1Nc1cccc(S(=O)(=O)NC(C)(C)C)c1`: the Potency is 8.33 µM (active).
For `CN(C)CCN1C(=O)c2cccc3cc(N)cc(c23)C1=O`, the “activity change, negative = cytotoxicity” value was -3.83%.
In the case of `CC(=O)C1=C(O)C=C2Oc3c(C(C)=O)c(O)c(C)c(O)c3C2(C)C1=O` (stereo not given), the “activity change, negative = cytotoxicity” value is -2.03%.
With `COc1cc([C@@H]2c3cc4c(cc3[C@@H](O[C@@H]3O[C@@H]5CO[C@@H](c6cccs6)O[C@@H]5[C@H](O)[C@@H]3O)[C@H]3COC(=O)[C@H]23)OCO4)cc(OC)c1O`, the Potency was 2.35 µM (active).
On to `c1coc(CNc2ncnc3nc[nH]c23)c1`, for which the “activity change, negative = cytotoxicity” value is 4.42%.
Consider `OC[C@H]1OC(O)C[C@@H](O)[C@H]1O` (stereo not given in full), for which the “activity change, negative = cytotoxicity” value is -8.52%.
As for `O=C(C=CC=Cc1ccc2c(c1)OCO2)N1CCCCC1`, the “activity change, negative = cytotoxicity” value is -3.48%.
Consider `CC(C=CC1=C(C)CCCC1(C)C)=CC=CC(C)=CC(=O)Nc1ccc(O)cc1`, for which the “activity change, negative = cytotoxicity” value was -8.58% [at 92.7 µM].
In the case of `Cc1cc(O)c2c(c1)C(=O)c1cccc(O)c1C2=O`, the “activity change, negative = cytotoxicity” value was 5.44%.
`C[C@H](CCC(=O)O)[C@H]1CC[C@H]2[C@@H]3[C@H](O)C[C@@H]4C[C@H](O)CC[C@]4(C)[C@@H]3CC[C@]12C`: the “activity change, negative = cytotoxicity” value is 8.18%.
Still for that read-out and setting: the value for `CCOc1cc2ncc(C#N)c(Nc3ccc(OCc4ccccn4)c(Cl)c3)c2cc1NC(=O)C=CCN(C)C` was -19.6%.
With `CN(N=O)C(=O)N[C@H]1C(O)OC(CO)[C@@H](O)[C@H]1O` (stereo not given in full), the “activity change, negative = cytotoxicity” value was -1.07%.
Take `C=C(C)[C@@H]1CC[C@]2(C)CC[C@]3(C)[C@H](CC[C@@H]4[C@@]5(C)CC[C@H](O)C(C)(C)[C@H]5CC[C@]43C)[C@@H]12`: the “activity change, negative = cytotoxicity” value was 2.7%.
Still for that read-out and setting: the value for `CC(C)Oc1ccc(C(=O)N[C@H](CNC(=O)CN(C)C)Cc2ccc(-c3cn4cccc([C@H](C)O)c4n3)cc2)cc1Cl` was -12.8%; that for `N#Cc1cc(NC(=O)Nc2nnc(-c3ccncc3)s2)ccc1-c1cn[nH]c1` was -3.37%; that for `CCCc1nc(C(C)(C)O)c(C(=O)O)n1Cc1ccc(-c2ccccc2-c2nn[nH]n2)cc1` was 1.91%.
For the compound `O=C(NCc1ccccc1)[C@H](Cc1ccccc1)NC(=O)[C@@H]1O[C@@H]1C(=O)NCCc1ccc(O)cc1`, the “activity change, negative = cytotoxicity” value was -5.53%.
On to `CO[C@@H]1[C@@H](O)[C@H](O)[C@@H](n2c3c(Cl)cccc3c3c4c(c5c6cccc(Cl)c6[nH]c5c32)C(=O)NC4=O)O[C@@H]1CO`, for which the Potency is 1.18 µM (active).
In the case of `NC[C@H]1O[C@H](O[C@H]2[C@@H](O)[C@@H](O[C@H]3O[C@H](CO)[C@@H](O)[C@H](N)[C@@H]3O)[C@H](N)C[C@@H]2N)[C@H](N)C[C@H]1O`, the “activity change, negative = cytotoxicity” value was 1.46%.
As to `c1cc(N[C@@H]2CCNC2)nc(-c2cnc3ccc(-c4cn[nH]c4)cn23)c1`, the “activity change, negative = cytotoxicity” value is -14.9%.
As to `COc1cccc2c1C(=O)c1c(O)c3c(c(O)c1C2=O)C[C@@](O)(C(=O)CO)C[C@@H]3O[C@H]1C[C@H](N)[C@@H](O)[C@H](C)O1`, the Potency was 2.35 µM (active).
As to `C[C@@]12C(=O)OC(=O)[C@@]1(C)C1CCC2O1`, the Potency is 6.62 µM (active).
For the compound `NC(=O)c1cccc(-c2cccc(OC(=O)NC3CCCCC3)c2)c1`, the “activity change, negative = cytotoxicity” value was -2.25%.
